The test is described as follows: SR lymphoma cell cytotoxicity, late-stage follow-up, mechanism study for HRAS target identification, Alamar Blue fluorescence, several timepoints, dry powder (AID 720626).

Results filed as inconclusive are left out. Active and inactive are the calls of the source.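 How the source made its calls: active means all three exposure times show falling viability signal with fitted midpoint dose at most twice top tested dose; inconclusive means calls differ across the three exposure times; inactive means all three exposure times inactive.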

The values below come from PubChem BioAssay AID720626 (Broad Institute, 2013).

For `Cc1onc(C(=O)N2CCN(C(c3ccncc3)c3ccncc3)CC2)c1[N+](=O)[O-]`, the outcome was inactive.
`CCC(=O)N(c1ccc(OC)c(Cl)c1)C(C(=O)NCCc1ccccc1)c1cccs1` (configuration not stated): the compound was called inactive.
